# Screens: PubChem, National Center for Advancing Translational Sciences (NCATS)
# This is a sample that favours compounds with a hit; in the whole collection about 19% have one here.
# TDP1 cell noCPT: qHTS for Inhibitors of human tyrosyl-DNA phosphodiesterase 1 (TDP1): qHTS in cells in absence of CPT | actives 15% (n = 420,000) | DT40 Tdp1-/- hTDP1 cells, no CPT, ATP luminescence, 48 h | Potency, µM (titrated, usually from 46.2 µM), for inactives: top-dose activity change, negative = growth inhibition, usual class: inhibitors | AID 686978, 2013; further: potency means the concentration at half of the fitted maximal effect; on the % scale 0 is the no-effect control and ±100 the full control effect; nearly all actives have a fitted effect of over 55% in size
#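 Luminescent ATP content (CellTiter-Glo) served as the growth readout. Knockout chicken DT40 cells expressing human TDP1 were exposed to compounds without camptothecin for a minimum 48 hr at 37 °C.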
# BCR signal inh: blocks chronic active B-cell receptor signaling. ABC-DLBCL IkBa-CBG/CBR reporter, luminescence ratio, 4 h. Potency, µM (series often up to 46.1 µM), for the others: at the top dose activity change, negative = inhibition, actives largely listed as inhibitors. actives 0.05% (n = 340,000). AID 493014; active means well fitted inhibition curve with a large enough effect in the signal ratio, with a control signal flat, not every such curve was filed as active; inconclusive means small, poorly fitted or top-dose-only effect, or effect the other way, or a change in a side signal; the % refers to the signal ratio;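 further: potency means the concentration at half of the fitted maximal effect; plate controls were basal doxycycline-induced cells for no effect and cells given 10 µM MG132 for full effect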
#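 Concentration-response series (up to 46 uM) were applied to TMD8 dual-reporter cells for 4 h at 37C with doxycycline. Green/red ratio, after filter-overlap correction, defined %Activity; red signal alone was normalised to basal cells and zero luminescence.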
# MCF10A rerep: inducers of DNA re-replication in MCF 10A breast cells; MCF 10A DNA re-replication, Hoechst nuclear intensity, 48 h; Potency, µM (top dose mostly 46.1 µM), for the others: at the highest dose activity, positive = re-replication, actives largely listed as activators; actives 2.9% (n = 350,000); AID 624296; further: potency means the concentration at half of the fitted maximal effect; % of control where 0% means no effect; nearly all actives have a fitted effect of over 50% in size
# DT40 TDP1 CPT: growth inhibition of DT40 Tdp1-/-;hTDP1 cells with camptothecin (screen for TDP1 inhibitors). chicken DT40 Tdp1-/-;hTDP1 cells + 20 nM CPT, ATP luminescence, 48 h. Potency, µM (titrated, usually from 46.2 µM), for inactives: at the top dose activity change, negative = growth inhibition, actives largely listed as inhibitors. actives 12% (n = 420,000). AID 686979; further: potency means the concentration at half of the fitted maximal effect; on the % scale 0 is the no-effect control and ±100 the full control effect; nearly all actives have a fitted effect of over 55% in size
#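 Chicken DT40 Tdp1-/- cells stably complemented with human TDP1 were seeded at 400 cells/well in medium containing 20 nM camptothecin, exposed to pin-transferred compounds, and grown at 37 °C for at least 48 hr. Viability was read as ATP luminescence.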
# IL1B secr inh: inflammasome signaling inhibition, IL-1 beta readout | actives 4.7% (n = 360,000) | activity change, % at 57.5 µM | THP-1 LPS/ATP IL-1B secretion, AlphaLISA, 16 h; stronger effect = lower value; in the data active means activity change below about -50%; inconclusive means mostly about -30% to -49%; further: on the % scale 0 is the no-effect control and ±100 the full control effect
#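 THP-1 cells pretreated 1 hr with compounds (up to 57.5 uM final), then stimulated with LPS (250 ng/mL final) plus ATP (1.25 mM final); secreted IL-1B measured by AlphaLISA after 16 hr, decreased signal indicating inhibition.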
# SW480 rereplic: DNA re-replication induction in SW480 cells | Potency, µM (highest dose often 46.1 µM), without a hit: at the highest dose re-replication activation, usual class: activators | AID 624297 | actives 1.8% (n = 340,000) | SW480 DNA re-replication, Hoechst DNA content imaging, 48 h; further: potency means the concentration at half of the fitted maximal effect; % of control where 0% means no effect; nearly all actives have a fitted effect of over 55% in size
#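 Readout is total intensity of Hoechst-stained nuclei, excited at 405 nm and collected at 500-530 nm. Compound treatment lasted 48 hr at 37 C in 5% CO2 before staining.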
# * = called active by the depositor; ? = inconclusive; · = not tested or not shown; [ ] = remark or other dose. Unless noted, the call rests on the fitted dose curve; in most records, active means well fitted curve in the direction sought with a large enough effect; inconclusive means small, poorly fitted or top-dose-only effect, or another doubt; inactive means no such curve, though single readings can be large; an effect the other way counts as inactive or inconclusive.
SMILES,TDP1 cell noCPT,BCR signal inh,MCF10A rerep,DT40 TDP1 CPT,IL1B secr inh,SW480 rereplic
CC(Oc1ccccc1)C(=O)Nc1cccc(-c2nc3ccccc3[nH]2)c1 (configuration not stated),?,?,17.0%,?,9.8,1.4%
CC(=O)Oc1ccccc1C(=O)N(C1CCCCC1)C1CCCCC1,13µM*,3.6%,24.9%,23.1µM*,0.0,-15.9%
CCOc1ccccc1NC(=O)c1ccc(F)c(S(=O)(=O)NCc2ccc3c(c2)OCO3)c1,?,?,·,-33.8%,·,·
FC(F)(F)c1ccccc1-c1nc(NC2CC2)c2ccccc2n1,-27.3%,·,·,-5.4%,·,·
CN(C)CCNc1nc2sc3c(c2c(=O)n1-c1ccc(F)cc1)CCCCC3,?,1.1%,?,20.6µM*,-53.8*,2.6%
O=C1S/C(=C\c2ccc(O)c([N+](=O)[O-])c2)C(=O)N1c1ccccc1Cl,?,?,1.64µM*,?,0.0,-69.5%
Cc1cccc(NC(=O)c2nc[nH]c2C(=O)N[C@@H](CC(C)C)C(=O)OC(C)(C)C)c1,?,8.3%,?,?,?,27.7%[9.22 µM]
CC(=O)N1CCc2cc(S(=O)(=O)NCCC(=O)NCCc3ccc(C)cc3)ccc21,16.4µM*,?,8.9%,29.1µM*,-0.2,2.5%
COc1cc(C)c(C)cc1S(=O)(=O)Nc1cccc(-c2ccc(N3CCOCC3)nn2)c1,16.4µM*,·,·,?,·,·
CCOc1ccc(S(=O)(=O)N2CCCC(C(=O)NCc3ccncc3)C2)cc1 (configuration not stated),?,4.1%,-1.2%,?,17.3,0.8%
CC1CN(C(=S)Nc2ccccc2)C(C)CN1C=O (configuration not stated),-16.8%,·,9.3%,-17.0%,-0.6,-8.2%
COc1ccc(C(=O)COc2ccccc2C#N)cc1,-23.1%,?,16.4µM*,-21.3%,-18.0,1.4%
CC(=O)N1CCc2cc(S(=O)(=O)NC3CCCc4ccccc43)ccc21 (configuration not stated),14.1µM*,7.2%,-4.5%,12.6µM*,20.1,-0.4%
CS(=O)(=O)N1CCCc2cc(C(=O)Nc3cccc(C(F)(F)F)c3)ccc21,18.4µM*,·,·,?,·,·
COc1ccccc1OC(C)C(=O)N1CCN(CCc2ccccn2)CC1 (configuration not stated),-22.5%,·,·,6.2%,·,·
COC(=O)N1CCC2(CCCN(c3ncccn3)C2)CC1,-12.5%,·,·,5.7%,·,·
O=C(CSc1nc2ccncc2[nH]1)Nc1ccccc1C(F)(F)F,14.6µM*,-3.5%,-3.7%,?,37.9,0.8%
O=C(Nc1ccc(-c2cn3c(n2)SCC3)cc1)c1ccc2ccccc2n1,?,?,14.9%,16.4µM*,-18.0,-7.2%
CSc1ncc(C(=O)Nc2ccccc2C(F)(F)F)c(-c2ccccc2)n1,-18.7%,·,·,-26.2%,·,·
COC[C@H]1CCCN1c1ccc2c(c1)O[C@H](COCc1ccccc1)CN([C@@H](C)c1ccccc1)S2(=O)=O,16.4µM*,·,·,?,23.5,·
OC1CCN(Cc2cccc(Oc3ccccc3)c2)CC1,?,-5.4%,16.8%,23.1µM*,0.0,-7.0%
